According to PubChem BioAssay (NCI):
This is part of a sample that, as a whole, favours compounds with a hit. Of some 79,000 tested, about 15% had one in any assay. A number with no mark means an inactive call. Calls of active or inactive are those of the source. No stated cut-off is given here; in the data, active means growth inhibition above about 70%; inactive means the rest.

How the values were obtained:
[1] = NCI Yeast Anticancer Drug Screen. Data for the rad50 strain (AID 155);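 further: 0% = growth of vehicle-only cultures of the same strain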; settings: S. cerevisiae rad50 strain growth inhibition, hits give high values
Summary of the method: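 Growth of the mutant yeast was measured after compound exposure and referenced to vehicle-treated cultures.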

[2] = NCI Yeast Anticancer Drug Screen. Data for the mec2-1 strain (AID 157); settings: S. cerevisiae mec2-1 strain, hits give high values
Summary of the method: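 Test agents were screened against the mec2-1 yeast strain, with defined DNA repair or cell cycle alteration. Growth was scored as inhibition against vehicle-only controls.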

[3] = NCI Yeast Anticancer Drug Screen. Data for the sgs1 mgt1 strain (AID 161);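 further: 0% = growth of cultures given vehicle only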; settings: S. cerevisiae sgs1 mgt1 strain, hits give high values
Summary of the method: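 Test agents were incubated with a DNA-repair-mutant yeast strain. Growth was then read and compared against vehicle-treated controls.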

[4] = NCI Yeast Anticancer Drug Screen. Data for the cln2 rad14 strain (AID 165);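 further: 0% = growth equal to vehicle treated cultures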; settings: S. cerevisiae cln2 rad14 strain, hits give high values
Summary of the method: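 Growth of compound-exposed yeast (cln2 rad14 genotype) measured and expressed as inhibition relative to vehicle.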

[5] = NCI Yeast Anticancer Drug Screen. Data for the bub3 strain (AID 167); settings: S. cerevisiae bub3 mutant strain, hits give high values
Summary of the method: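 Whole-cell yeast assay. The mutant strain was incubated with compounds, and growth inhibition was determined by comparison with vehicle-treated cells.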

[6] = NCI Yeast Anticancer Drug Screen. Data for the mlh1 rad18 strain (AID 175); settings: S. cerevisiae mlh1 rad18 strain growth inhibition, hits give high values
Summary of the method: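 In this whole-cell yeast screen, a strain with altered DNA damage repair is challenged with compound, and its growth is measured against matched vehicle-treated controls.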

[7] = at 5.0 µM (retest, dose inferred, filed as 0.5)
[8] = at 50.0 µM (retest, dose inferred, filed as 5.0)

| SMILES | growth inhibition [1, 7] | growth inhibition [1, 8] | growth inhibition ([1]; at 50.0 µM) | growth inhibition [2, 7] [%] | growth inhibition [2, 8] | growth inhibition ([2]; at 50.0 µM) | growth inhibition [3, 7] | growth inhibition [3, 8] | growth inhibition ([3]; at 50.0 µM) | growth inhibition [4, 7] [%] | growth inhibition [4, 8] | growth inhibition ([4]; at 50.0 µM) | growth inhibition [5, 7] | growth inhibition [5, 8] | growth inhibition ([5]; at 50.0 µM) | growth inhibition [6, 7] | growth inhibition [6, 8] | growth inhibition ([6]; at 50.0 µM) |
| --- | --- | --- | --- | --- | --- | --- | --- | --- | --- | --- | --- | --- | --- | --- | --- | --- | --- | --- |
| CCOC(=O)c1c(N)c(=O)n2c3c(cccc13)CC2 | 0% | 92% (active) | 96.9% (active) | -2 | 98% (active) | 97.5% (active) | 0% | 99% (active) | 97.7% (active) | 7 | 59% | 98.7% (active) | -1% | 79% (active) | 96.8% (active) | 21% | 98% (active) | 98.6% (active) |
| Cc1ccc(Nc2nc3c(s2)C(=O)c2ccccc2C3=O)c(C)c1 | 28% | 99% (active) | 98.7% (active) | 33 | 99% (active) | 99.5% (active) | 18% | 99% (active) | 99.2% (active) | 7 | 98% (active) | 98.9% (active) | 50% | 99% (active) | 99.5% (active) | 30% | 98% (active) | 97.8% (active) |
| Cc1ccc(NNC2=NC(=S)NC(=O)C2)cc1 | 12% | 97% (active) | 97.5% (active) | 8 | 98% (active) | 96.9% (active) | 18% | 97% (active) | 80.6% (active) | -8 | 95% (active) | 84.8% (active) | 9% | 97% (active) | 97.8% (active) | 18% | 97% (active) | 98.3% (active) |
| O=C(CBr)N1c2ccccc2Sc2ccc3ccccc3c21 | 93% (active) | 99% (active) | 90.5% (active) | 49 | 99% (active) | 90.7% (active) | 81% (active) | 99% (active) | 91.7% (active) | 62 | 99% (active) | 90% (active) | 74% (active) | 99% (active) | 91% (active) | 88% (active) | 98% (active) | 88.2% (active) |
| O=c1oc(-c2ccccc2Br)ns1 | 0% | 99% (active) | 98.8% (active) | 3 | 100% (active) | 99.6% (active) | 9% | 99% (active) | 99.4% (active) | 4 | 99% (active) | 89.8% (active) | -8% | 99% (active) | 97.5% (active) | 6% | 99% (active) | 99.3% (active) |
